Screening results from PubChem.
DT40 TDP1 no CPT = qHTS for Inhibitors of human tyrosyl-DNA phosphodiesterase 1 (TDP1): qHTS in cells in absence of CPT | actives 15% (n = 420,000) | DT40 Tdp1-/- hTDP1 cells, no CPT, ATP luminescence, 48 h | Potency, µM (doses to about 46.2 µM), without a hit: at the top dose activity change, negative = growth inhibition, hits mostly inhibitors; also: potency is read from the fitted curve at half-maximal effect; nearly all actives have a fitted effect of over 55% in size
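A cellular qHTS used chicken DT40 cells lacking endogenous Tdp1 but carrying stably transfected human TDP1. Compounds were applied without camptothecin, and cell growth kinetics were judged by ATP-dependent luminescence after ≥48 hr.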
HT1080 IDH1KD tx = HT-1080 IDH1 knockdown cell toxicity (counter line) | AID 686971 | Potency, µM (titrated, usually from 46.1 µM), for the others: at the top dose activity, negative = toxicity, most hits filed as cytotoxic | HT-1080 IDH1 knockdown viability, ATP luminescence, 48 h | actives 2% (n = 360,000);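 also: potency is read from the fitted curve at half-maximal effect; 0% = DMSO wells and -100% = cell-free medium wells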
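% activity derives from luminescence (CellTiter-Glo), normalised to DMSO and no-cell wells. HT-1080-IDH1KD cells, 750/well, had 48 h compound exposure at 37 °C.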
DT40 TDP1 CPT = DT40-hTDP1 cell growth loss with CPT. chicken DT40 Tdp1-/-;hTDP1 cells + 20 nM CPT, ATP luminescence, 48 h. Potency, µM (series often up to 46.2 µM), for inactives: top-dose activity change, negative = growth inhibition, actives largely listed as inhibitors. actives 12% (n = 420,000). AID 686979; also: potency is read from the fitted curve at half-maximal effect; nearly all actives have a fitted effect of over 55% in size
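Chicken DT40 Tdp1-/- cells stably complemented with human TDP1 were seeded at 400 cells/well in medium containing 20 nM camptothecin, exposed to pin-transferred compounds, and grown at 37 °C for at least 48 hr. Viability was read as ATP luminescence.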
HT1080-NT tox = kills 2HG-producing HT-1080-NT fibrosarcoma cells; HT-1080-NT fibrosarcoma viability, CellTiter-Glo ATP luminescence, 48 h; Potency, µM (doses to about 46.1 µM), without a hit: at the top dose activity, negative = less viability, hits mostly cytotoxic; actives 1.6% (n = 360,000); AID 686970;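 also: NT is the 2HG producing partner of a matched IDH1 knockdown line; potency is read from the fitted curve at half-maximal effect; 0% = DMSO-treated cells and -100% = media-only wells without cells; nearly all actives have a fitted effect of over 55% in size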
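HT-1080-NT fibrosarcoma cells (2HG-overproducing), 750 cells/well in RPMI with 5% FBS, dosed after 2 h and incubated 48 h at 37C. CellTiter-Glo luminescence normalized to DMSO and no-cell wells; concentration-response curves fitted and classed.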
IL-1B inflam inh = blocks inflammasome-driven IL-1 beta release. THP-1 LPS/ATP IL-1B secretion, AlphaLISA, 16 h; active compounds read low. activity change, % at 57.5 µM. actives 4.7% (n = 360,000). AID 743279; in the data active = activity change below about -50%; inconclusive = mostly about -30% to -49%
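THP-1 cells pretreated 1 hr with compounds (up to 57.5 uM final), then stimulated with LPS (250 ng/mL final) plus ATP (1.25 mM final); secreted IL-1B measured by AlphaLISA after 16 hr, decreased signal indicating inhibition.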
* hit, by the source's call; u = inconclusive; x = no result given; [ ] = dose if it differs, or a comment. Hits are enriched below; roughly 19% of the tested compounds scored in any of these assays. Unless noted, calls follow the shape of the dose curve; as a rule, active = well fitted curve in the direction sought with a large enough effect; inconclusive = small, poorly fitted or top-dose-only effect, or another doubt; inactive = no such curve, though single readings can be large; an effect the other way counts as inactive or inconclusive. Unless noted, % is scaled to controls: 0 for no effect and ±100 for the full control effect.

SMILES	DT40 TDP1 no CPT	HT1080 IDH1KD tx	DT40 TDP1 CPT	HT1080-NT tox	IL-1B inflam inh
CCN(CC)CCOc1ccc2c(c1)C(=O)c1cc(OCCN(CC)CC)ccc1-2	10.3µM*	x	14.6µM*	x	x
Cc1cc(OCC(=O)Nc2c(C(C)C)cccc2C(C)C)no1	8.2µM*	4.3%	13µM*	15.7%	29.6
CCC(CC)C(=O)N1CCc2cc(OC)c(OC)cc2C1COc1ccc2c(C)cc(=O)oc2c1 (stereo not drawn)	16.4µM*	x	u	x	x
CCc1ccc(-c2cn3c(n2)sc2cc(C(=O)NCCCc4ccccc4)ccc23)cc1	-2.2%	x	-22.3%	x	x
CC1(c2nc3ccccc3[nH]2)CCCC2=Nc3ccccc3CN21 (stereo not drawn)	18.4µM*	-18.6%	u	-1.6%	-13.8
CCOC(=O)c1scc(-c2ccccc2)c1S(=O)(=O)Nc1cc(Cl)c(OC)cc1OC	14.6µM*	x	u	x	x
Cc1onc(-c2ccccc2Cl)c1C(=O)Nc1ccccc1C(=O)NC(C)C	2.31µM*	-13.3%	3.26µM*	-22.3%	u
Cc1cc(C)cc(NC(=O)CN2C(=O)CSc3ccc(S(=O)(=O)N(C)C)cc32)c1	16.4µM*	x	20.6µM*	x	x
C/C(=N\NC(=O)CNc1cccc(Cl)c1C)C1CC1	0.4%	-7.4%	-5.0%	-9.7%	-3.2
CC1=CC(=O)C2=C(C)C[C@@H]3OC(=O)[C@@H](C)[C@H]3C=C12	7.2%[9.04 µM]	x	8.7%[9.04 µM]	x	x
C=CCn1c(SCC(=O)NC23CC4CC(CC(C4)C2)C3)nc2cc(C(=O)O)ccc2c1=O	-0.7%	3.3%	0.0%	5.9%	33.1
Cc1nc2nc(CNC(=O)OC(C)(C)C)nn2c(C)c1CCC(=O)NCc1ccc(F)cc1	-15.7%	x	1.5%	x	x
O=C(Nc1ccncc1)c1ccc(Cl)c(S(=O)(=O)N2CCCC2)c1	25.9µM*	-16.3%	u	u	51.5
COc1ccc(S(=O)(=O)Nc2cc3c4c(c2)CCN4C(=O)CC3)cc1C	u	-17.5%	u	-1.9%	12.7
CCOC(=O)[C@H]1[C@H]2COc3ccc(Cl)cc3[C@@H]2N2C(=O)CN(Cc3ccc(C)cc3)C(=O)[C@@]12C	16.4µM*	-11.2%	18.4µM*	-14.8%	u
COc1ccccc1C1CCN(Cc2ccc(Cl)cc2Cl)CC1	12.8%	10.5%	u	11.8%	17.6
Cc1ccc(C2(O)CN(c3ccccc3C)C3=[N+]2CCS3)cc1 (stereo not drawn)	18.4µM*	4.2%	11.6µM*	7.9%	29.6
CCOC(=O)c1sc(NC(=O)Nc2ccc(F)cc2)nc1C	u	-1.8%	u	-7.1%	x
O=C(c1cccc(S(=O)(=O)NCCOc2ccccc2)c1)N1CCN(c2ncccn2)CC1	23.1µM*	-20.9%	25.9µM*	-18.4%	26.0
CCN1CCN(CCCNC(=O)C2CCN(c3nnc(-n4cccc4)s3)CC2)CC1	10.2%	0.5%	-11.5%	2.7%	5.6
Cc1cc(C)cc(C(=O)NC(=S)Nc2ccc(Cc3ccncc3)cc2)c1	29.1µM*	u	u	u	u
CCC1(C2CCN(C(=O)c3cc(F)ccc3F)CC2)NC(=O)N(CCc2scnc2C)C1=O (stereo not drawn)	-6.5%	x	9.2%[9.04 µM]	x	x
Cc1ccc(-c2cc(C(=O)N3CCN(S(=O)(=O)c4ccc(Br)cc4)CC3)[nH]n2)cc1C	8.2µM*	x	9.2µM*	x	x
Oc1ccccc1-c1cc(-c2ccc3c(c2)OCCO3)n[nH]1	u	u	u	u	-60.7*
C=CCOc1ccc(CN(C)CC(=O)Nc2ccccc2[N+](=O)[O-])cc1	20.6µM*	-20.3%	u	-22.9%	7.5
Cc1nc2ccccc2nc1CN1CCOc2ccc(CN3CCc4sccc4C3)cc2C1	-9.0%	x	8.8%	x	x
CCCCN(C)C(=O)c1ccc(Nc2nc(C(N)COCc3ccccc3)cs2)nc1 (stereo not drawn)	14.6µM*	u	11.6µM*	u	u
